The test system of experiment [1] is Wnt5a (protein binding on small-molecule microarray). In words: Wnt5a binders on small-molecule microarray, primary screen, biophysical, 635/667 nm fluorescence (AID 1142).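 Further: fluorescence read at 667 nm with signal to noise per printed feature.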 The settings on record: 635 nm fluorescence, higher = more signal.
Experiment [2] can be described thus: cell viability in Huh7 cells, primary screen, cytotoxicity control for HCV replication inhibitor project, CellTiter-Glo luminescence, basal, 48 h (AID 1143).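 Further: Huh7 hepatoma cells carrying a hepatitis C replication reporter with no stimulus; test concentration not given here.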 The note with it: Huh7 HCV replicon, higher = more signal, called active from +8 up or from −8 down.
The nature of experiment [3]: P. aeruginosa biofilm formation inhibitors, primary screen, PAO1 strain, BacTiter-Glo luminescence, LB-PBS (AID 1144). The settings on record: 12 h, higher = more signal.
The nature of experiment [4]: CREB reporter modulators without forskolin, primary screen, cell-based, PC12, CRE-LacZ reporter, unstimulated (AID 1145). The settings on record: no forskolin, luminescence, 4.5 h, higher = more signal, called active from +8 up or from −8 down.
The nature of experiment [5]: CREB reporter modulators under forskolin, primary screen, cell-based, PC12, CRE-LacZ reporter, forskolin-stimulated (AID 1146).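 Further: PC12 cells with 6xCRE LacZ reporter stimulated by forskolin 10 µM; beta-galactosidase reporter signal reflecting CREB driven transcription.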 The note with it: luminescence, 4.5 h, higher = more signal, called active from +8 up or from −8 down.
In experiment [6] the target is Streptavidin (Streptomyces avidinii) (UniProt P22629). Nature of the experiment: streptavidin binders on small-molecule microarray, primary screen, artefact control for SMM compound annotation, biophysical, 635/667 nm fluorescence (AID 1147).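 Further: signal reflects streptavidin binding to arrayed compounds as a control protein.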 The note with it: streptavidin binding, higher = more signal.
Experiment [7] can be described thus: small-molecule binders of probe aInhba, primary screen, biochemical, small-molecule microarray, 635/667 nm fluorescence (AID 1148).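 Further: score merges 667nm spot fluorescence with signal-to-noise for antibody binding to printed compounds.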 The settings on record: higher = more signal.
Experiment [8] concerns the target Torsin-1A (Homo sapiens) (UniProt O14656). Nature of the experiment: torsin A binders from cell lysate, primary screen, small-molecule microarray, wild-type, 635/667 nm (AID 1149). The settings on record: COS7 hTOR1A-WT lysate, 635 nm fluorescence, higher = more signal.
Experiment [9] has the same target. Nature of the experiment: small-molecule binders of mutant TOR1A in lysate, primary screen, cell lysate, small-molecule microarray, COS7 lysate, 635/667 nm fluorescence (AID 1150).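 Further: score pools 667 nm emission and signal to noise measuring lysate protein binding.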 The settings on record: COS7 hTOR1A mutant lysate, 635 nm fluorescence, higher = more signal.
The test system of experiment [10] is Sonic hedgehog protein (Shh). Nature of the experiment: small-molecule binders of Shh protein, primary screen, biochemical, small-molecule microarray, 635/667 nm fluorescence (AID 1151).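 Further: Shh protein binding to compounds spotted on small-molecule microarray slides; score combines spot fluorescence intensity with signal-to-noise across triplicate slides.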 The settings on record: small-molecule microarray binding, 635 nm fluorescence; higher = more signal.
Experiment [11] is described as follows: E. coli DRC41 culture turbidity changes, primary screen, E. coli filamentation inducer project, strain DRC41, OD650, 48 h (AID 1152).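 Further: E. coli MC1000 strain DRC41 lacking acrAB efflux pump and sulA.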 The note with it: E. coli DRC41 (acrAB sulA), higher = more signal, called active from +8 up or from −8 down.
The nature of experiment [12]: small-molecule binders of probe aLefty1, primary screen, biochemical, small-molecule microarray, 635/667 nm fluorescence (AID 1153).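 Further: score merges spot fluorescence with signal-to-noise ratio from the scanned slide images.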 The settings on record: higher = more signal.
Experiment [13] in a line: PSAC antagonists in infected red cells, primary screen, cell-based, P. falciparum Indochina, OD700, 1 h (AID 1154). The note with it: P. falciparum Indochina infected RBC osmotic lysis, higher = more signal, called active from +8 up or from −8 down.
A short description of experiment [14]: PSAC antagonists in infected red cells, primary screen, cell-based, P. falciparum Indochina, OD700, 2 h (AID 1155).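 Further: lysis reports solute entry through the parasite surface anion channel PSAC; channel blockers reduce lysis of infected cells.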 The settings on record: P. falciparum Indochina infected erythrocytes, osmotic lysis OD700; higher = more signal, called active from +8 up or from −8 down.
The nature of experiment [15]: osmotic lysis modulators in infected erythrocytes, primary screen, PSAC antagonist project, cell-based, P. falciparum Indochina, OD700, 3 h (AID 1156). The settings on record: higher = more signal, called active from +8 up or from −8 down.
Experiment [16] can be described thus: PSAC antagonists in infected red cells, primary screen, cell-based, P. falciparum Indochina, OD700, 18 h (AID 1157). The note with it: P. falciparum Indochina infected erythrocytes, osmotic lysis OD700, 18 h; higher = more signal, called active from +8 up or from −8 down.
Experiment [17] can be described thus: modulators of S6 phosphorylation in cells, primary screen, cell-based, A549, cytoblot, luminescence, serum-stimulated (AID 1158).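 Further: serum-stimulated A549 lung adenocarcinoma cells; signal is phosphorylated S6 detected by cytoblot immunostaining with HRP secondary.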 The note with it: A549 phospho-S6 cytoblot, 5 h, higher = more signal.
Experiment [18] deals with NADPH oxidase 2 (Homo sapiens) (UniProt P04839). In words: NOX2-dependent H2O2 signal modulators, primary screen, NOX inhibitor project, cell-based, HEK293-NOX2, PMA-stimulated, Amplex Red fluorescence (AID 1159). Further: test concentration not given here. The settings on record: 45 min, higher = more signal, called active from +8 up or from −8 down.
Experiment [19] addresses NADPH oxidase 4 (Homo sapiens) (UniProt Q9NPH5). In words: NOX4-dependent H2O2 signal modulators, primary screen, NOX inhibitor project, cell-based, HEK293-NOX4, tetracycline-induced, Amplex Red fluorescence (AID 1160). The note with it: 45 min, higher = more signal, called active from +8 up or from −8 down.
The target in experiment [20] is NADPH oxidase 5 (Homo sapiens) (UniProt Q96PH1). Nature of the experiment: NOX5-dependent H2O2 signal modulators, primary screen, NOX inhibitor project, cell-based, HEK293-NOX5, Amplex Red fluorescence (AID 1161). The note with it: HEK293-NOX5, ionomycin, 45 min, higher = more signal.

Calls of active or inactive are those of the source. Unless noted, how the calls were made is not given here.

These results are taken from PubChem BioAssay.

NADPH oxidase 4 (Homo sapiens), sequence (Q9NPH5 whole entry, looked up): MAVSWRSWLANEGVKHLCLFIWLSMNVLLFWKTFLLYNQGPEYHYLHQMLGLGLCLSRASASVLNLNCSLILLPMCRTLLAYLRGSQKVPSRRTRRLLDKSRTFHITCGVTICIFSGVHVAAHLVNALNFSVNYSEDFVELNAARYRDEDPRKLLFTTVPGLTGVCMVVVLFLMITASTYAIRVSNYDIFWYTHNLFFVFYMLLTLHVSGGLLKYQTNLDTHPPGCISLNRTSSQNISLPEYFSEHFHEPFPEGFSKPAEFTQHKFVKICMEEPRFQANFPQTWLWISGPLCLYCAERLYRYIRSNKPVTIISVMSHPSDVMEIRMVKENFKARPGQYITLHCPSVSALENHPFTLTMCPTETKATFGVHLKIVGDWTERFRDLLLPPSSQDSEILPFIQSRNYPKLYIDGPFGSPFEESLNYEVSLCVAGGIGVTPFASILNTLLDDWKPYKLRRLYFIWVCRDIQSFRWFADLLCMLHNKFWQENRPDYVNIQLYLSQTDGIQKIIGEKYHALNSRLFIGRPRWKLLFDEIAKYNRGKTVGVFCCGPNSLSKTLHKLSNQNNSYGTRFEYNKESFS
Torsin-1A (Homo sapiens), sequence (O14656 whole entry, looked up): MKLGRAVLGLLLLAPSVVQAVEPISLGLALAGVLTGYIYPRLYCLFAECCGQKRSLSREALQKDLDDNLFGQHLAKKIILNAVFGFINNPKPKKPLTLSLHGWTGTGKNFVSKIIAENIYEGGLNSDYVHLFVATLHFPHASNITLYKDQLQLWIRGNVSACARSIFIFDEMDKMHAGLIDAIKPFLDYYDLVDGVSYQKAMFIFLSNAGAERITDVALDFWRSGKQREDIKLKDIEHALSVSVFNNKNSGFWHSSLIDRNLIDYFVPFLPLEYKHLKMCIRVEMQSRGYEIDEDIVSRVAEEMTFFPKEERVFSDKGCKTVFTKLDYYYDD
NADPH oxidase 2 (Homo sapiens), sequence (P04839 whole entry, looked up): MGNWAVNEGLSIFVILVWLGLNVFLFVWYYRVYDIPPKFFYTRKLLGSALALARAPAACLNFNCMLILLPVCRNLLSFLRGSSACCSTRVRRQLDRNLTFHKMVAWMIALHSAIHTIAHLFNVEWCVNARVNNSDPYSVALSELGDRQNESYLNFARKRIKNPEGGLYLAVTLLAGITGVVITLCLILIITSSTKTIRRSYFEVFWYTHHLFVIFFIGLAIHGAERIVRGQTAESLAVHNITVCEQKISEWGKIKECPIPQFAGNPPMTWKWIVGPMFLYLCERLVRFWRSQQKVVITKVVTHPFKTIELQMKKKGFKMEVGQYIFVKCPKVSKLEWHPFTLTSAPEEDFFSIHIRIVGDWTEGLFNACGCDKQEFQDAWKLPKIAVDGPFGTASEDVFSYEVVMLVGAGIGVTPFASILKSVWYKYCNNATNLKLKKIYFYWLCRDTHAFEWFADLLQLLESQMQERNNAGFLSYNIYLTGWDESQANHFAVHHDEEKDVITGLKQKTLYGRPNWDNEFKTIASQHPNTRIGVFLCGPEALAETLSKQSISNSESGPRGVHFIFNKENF
Streptavidin (Streptomyces avidinii), sequence (P22629 whole entry, looked up): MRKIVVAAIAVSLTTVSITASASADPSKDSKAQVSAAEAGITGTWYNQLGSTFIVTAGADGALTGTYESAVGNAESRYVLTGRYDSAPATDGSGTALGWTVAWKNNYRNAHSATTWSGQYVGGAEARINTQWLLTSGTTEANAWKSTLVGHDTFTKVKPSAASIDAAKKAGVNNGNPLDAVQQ
NADPH oxidase 5 (Homo sapiens), sequence (Q96PH1 whole entry, looked up): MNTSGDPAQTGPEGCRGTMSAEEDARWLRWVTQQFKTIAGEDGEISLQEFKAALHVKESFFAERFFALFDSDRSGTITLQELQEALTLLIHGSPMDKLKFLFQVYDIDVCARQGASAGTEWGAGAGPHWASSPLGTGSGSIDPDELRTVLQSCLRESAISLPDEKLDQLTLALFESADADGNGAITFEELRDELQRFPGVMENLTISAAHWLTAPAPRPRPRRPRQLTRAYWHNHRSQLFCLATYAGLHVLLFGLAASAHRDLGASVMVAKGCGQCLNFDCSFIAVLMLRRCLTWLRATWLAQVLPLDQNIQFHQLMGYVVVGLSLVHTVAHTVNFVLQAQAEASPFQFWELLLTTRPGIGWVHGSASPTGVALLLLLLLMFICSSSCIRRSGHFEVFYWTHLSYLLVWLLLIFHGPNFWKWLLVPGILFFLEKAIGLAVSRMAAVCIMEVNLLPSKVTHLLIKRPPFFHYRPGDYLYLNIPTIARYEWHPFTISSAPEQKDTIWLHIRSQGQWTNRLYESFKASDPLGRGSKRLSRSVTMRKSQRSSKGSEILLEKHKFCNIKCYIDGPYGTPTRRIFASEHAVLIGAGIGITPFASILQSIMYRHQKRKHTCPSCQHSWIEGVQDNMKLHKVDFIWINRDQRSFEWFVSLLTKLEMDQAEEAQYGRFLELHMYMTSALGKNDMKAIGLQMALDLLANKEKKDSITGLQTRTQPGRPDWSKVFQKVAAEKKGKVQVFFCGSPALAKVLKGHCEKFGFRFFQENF

As to `C[C@H]1C=CCC(=O)OC[C@H](C)C(=O)N2CCC[C@H]2C(=O)OC1`, the composite z-score in experiment [1] was 0.193; in [6] it was -0.176; in experiment [7], -0.182; in the experiment with Torsin-1A (Homo sapiens) [8], 3.32; with Torsin-1A (Homo sapiens) [9], 3.03; in experiment [10], 2.35. In experiment [12], the composite z-score is -0.199. Besides, the z-score was -0.401 (inactive) in experiment [2]; -0.324 (inactive) in experiment [3]; -0.324 (inactive) in [4]; 0.0267 (inactive) in experiment [5]; 0.392 (inactive) in [11]; 0.158 (inactive) in experiment [13]. The z-score was -0.157 (inactive) in experiment [14]; 0.484 (inactive) in experiment [15]; 0.0217 (inactive) in experiment [16]; -0.732 in experiment [17]; 0.166 (inactive) in [18]; 0.515 (inactive) in [19]. Moreover, the z-score in [20] is -0.957.

On to `COc1ccc(COC(=O)NN=C2C[C@@H](O)[C@@H](O)[C@@H]3[C@@H]4C(=O)N(C[C@@H]5CCCO5)C(=O)[C@@H]4CC[C@H]23)cc1`, for which the composite z-score in experiment [1] was -0.109; in experiment [6] it was 0.669; in [7], 0.0275; in the experiment with Torsin-1A (Homo sapiens) [8] it was -0.858; in the experiment with Torsin-1A (Homo sapiens) [9], -0.48; in experiment [10], -1.12. In experiment [12], this compound displayed a composite z-score of 0.544. Moreover, the z-score in experiment [2] was 0.338 (inactive); in [3], 0.296 (inactive); in experiment [4], 0.159 (inactive); in experiment [5], -0.166 (inactive); in experiment [11] it was -0.39 (inactive); in experiment [13] it was 3.23 (inactive). In addition, the z-score in experiment [14] was 0.632 (inactive); in experiment [15] it was 0.398 (inactive); in experiment [16], 0.548 (inactive); in experiment [17], -0.308; in experiment [18], -3.46 (inactive); in experiment [19] it was 0.223 (inactive). In addition, the z-score in experiment [20] amounted to 0.0239.

Take `OC[C@H]1O[C@H](C#Cc2ccccc2)C=C[C@@H]1O`: the composite z-score in experiment [1] was 0.0146; in experiment [6], 0.431; in [7], 0.0227; with Torsin-1A (Homo sapiens) [8], -0.339; in the experiment with Torsin-1A (Homo sapiens) [9] it was 0.141; in [10] it was 0.363. Moreover, the composite z-score in [12] was -0.425. Besides, the z-score in [2] was -0.574 (inactive); in [3], -0.385 (inactive); in [4], -1.07 (inactive); in experiment [5], 0.186 (inactive); in [11] it was 0.402 (inactive); in experiment [13], 1.74 (inactive). The z-score in [14] was 0.803 (inactive); in experiment [15] it was 0.802 (inactive); in experiment [16], 0.784 (inactive); in experiment [17] it was -0.0359; in experiment [18] it was -0.178 (inactive); in experiment [19], 0.662 (inactive). Besides, in [20], the z-score is 1.33.

On to `C=CC[C@@H]1C=C[C@H](ON=CC[C@@H]2C=C[C@H](OC(C)=O)[C@@H](COC(C)=O)O2)[C@@H](CO)O1`, for which the composite z-score was 0.521 in experiment [1]; 1.54 in experiment [6]; 0.113 in experiment [7]; -0.161 in the experiment with Torsin-1A (Homo sapiens) [8]; 0.259 in the experiment with Torsin-1A (Homo sapiens) [9]; 0.925 in [10]. This compound also came in with a composite z-score in experiment [12] of 0.455. The z-score is 0.0101 (inactive) in experiment [2]; -0.325 (inactive) in experiment [3]; -1.21 (inactive) in experiment [4]; -0.66 (inactive) in experiment [5]; 0.4 (inactive) in experiment [11]; 0.551 (inactive) in experiment [13]. The z-score in experiment [14] was 0.538 (inactive); in experiment [15], -0.0293 (inactive); in [16] it was 0.393 (inactive); in [17], 0.166; in [18], -0.893 (inactive); in experiment [19], 0.319 (inactive). Moreover, in [20], the z-score is 1.03.
